# Source: PubChem BioAssay (NCATS)
# Inconclusive results are not listed. Where a call stands in place of a potency, no number is given. Values without a mark were called inactive. Active and inactive are the calls of the source. Calls come from the whole dose curve; as a rule, active = well fitted curve in the direction sought with a large enough effect; inconclusive = small, poorly fitted or top-dose-only effect, or another doubt; inactive = no such curve, though single readings can be large; an effect the other way counts as inactive or inconclusive.
# Experiments:
# [1] = Quantitative High-Throughput drug screen in 47 multiple myeloma cell lines against the NCATS MIPE library collection: KMS27_JCRB cell viability assay (AID 1918970); note: nearly all actives have a fitted effect of over 30% in size; note: potency is the fitted concentration of half-maximal effect
# Outline: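 Luminescent ATP read-out (CellTiter-Glo, 5 min at room temperature) after 48 h compound exposure of 500 KMS27_JCRB cells per well; DMSO wells define full viability and media-only wells zero.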
# [2] = Quantitative High-Throughput drug screen in 47 multiple myeloma cell lines against the NCATS MIPE library collection: KMS12BM_JCRB cell viability assay (AID 1918971); note: nearly all actives have a fitted effect of over 35% in size; note: potency is the fitted concentration of half-maximal effect
# Outline: (§1)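 Inhibition of cell viability is measured here. Each line was plated at 500 cells per well, treated with MIPE 4.0 drugs, kept 48 hours at 37C, then assayed for ATP content by CellTiter-Glo luminescence.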
# [3] = Quantitative High-Throughput drug screen in 47 multiple myeloma cell lines against the NCATS MIPE library collection: NCIH929_DSMZ cell viability assay (AID 1918978); note: nearly all actives have a fitted effect of over 35% in size; note: potency is the fitted concentration of half-maximal effect
# Outline: (§2)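 Viability after 48 h drug exposure was measured as ATP-dependent luminescence. Cells, 500 per well, sat at 37 °C under 5% CO2; DMSO wells set 100%, media-only wells 0%.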
# [4] = Quantitative High-Throughput drug screen in 47 multiple myeloma cell lines against the NCATS MIPE library collection: OCIMY1_PLB cell viability assay (AID 1918979); note: nearly all actives have a fitted effect of over 35% in size; note: potency is the fitted concentration of half-maximal effect
# Outline: as §2
# [5] = Quantitative High-Throughput drug screen in 47 multiple myeloma cell lines against the NCATS MIPE library collection: MM1R_ATCC cell viability assay (AID 1918981); note: nearly all actives have a fitted effect of over 35% in size; note: potency is the fitted concentration of half-maximal effect
# Outline: as §2
# [6] = Quantitative High-Throughput drug screen in 47 multiple myeloma cell lines against the NCATS MIPE library collection: KMS28PE_JCRB cell viability assay (AID 1918983); note: nearly all actives have a fitted effect of over 35% in size
# Outline: as §2
# [7] = Quantitative High-Throughput drug screen in 47 multiple myeloma cell lines against the NCATS MIPE library collection: L363_DSMZ cell viability assay (AID 1918984); note: nearly all actives have a fitted effect of over 40% in size; note: potency is the fitted concentration of half-maximal effect
# Outline: as §2
# [8] = Quantitative High-Throughput drug screen in 47 multiple myeloma cell lines against the NCATS MIPE library collection: KMS34_JCRB cell viability assay (AID 1918985); note: nearly all actives have a fitted effect of over 40% in size; note: potency is the fitted concentration of half-maximal effect
# Outline: as §2
# [9] = Quantitative High-Throughput drug screen in 47 multiple myeloma cell lines against the NCATS MIPE library collection: SKMM1_PLB cell viability assay (AID 1919863); conditions: SKMM1 myeloma viability, CellTiter-Glo ATP, 48 h; viability: active compounds read low; note: nearly all actives have a fitted effect of over 35% in size; note: potency is the fitted concentration of half-maximal effect
# Outline: as §2
# [10] = Quantitative High-Throughput drug screen in 47 multiple myeloma cell lines against the NCATS MIPE library collection: MM1S_ATCC cell viability assay (AID 1918980); note: nearly all actives have a fitted effect of over 45% in size; note: potency is the fitted concentration of half-maximal effect
# Outline: as §2
# [11] = Quantitative High-Throughput drug screen in 47 multiple myeloma cell lines against the NCATS MIPE library collection: KMS12PE_JCRB cell viability assay (AID 1918972); note: nearly all actives have a fitted effect of over 30% in size; note: potency is the fitted concentration of half-maximal effect
# Outline: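 qHTS of the MIPE 4.0 collection: 500 myeloma cells/well, 48 h drug exposure at 37C in 5% CO2, then CellTiter-Glo for 5 min at room temperature before luminescence reading.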
# [12] = Quantitative High-Throughput drug screen in 47 multiple myeloma cell lines against the NCATS MIPE library collection: KMS26_JCRB cell viability assay (AID 1918975); note: nearly all actives have a fitted effect of over 45% in size; note: potency is the fitted concentration of half-maximal effect
# Outline: as §1
# [13] = Quantitative High-Throughput drug screen in 47 multiple myeloma cell lines against the NCATS MIPE library collection: MOLP8_DSMZ cell viability assay (AID 1918977); note: nearly all actives have a fitted effect of over 45% in size; note: potency is the fitted concentration of half-maximal effect
# Outline: as §2
# [14] = Quantitative High-Throughput drug screen in 47 multiple myeloma cell lines against the NCATS MIPE library collection: OCIMY5_PLB cell viability assay (AID 1918988); note: nearly all actives have a fitted effect of over 65% in size; note: potency is the fitted concentration of half-maximal effect
# Outline: as §2
# [15] = Quantitative High-Throughput drug screen in 47 multiple myeloma cell lines against the NCATS MIPE library collection: OPM1_PLB cell viability assay (AID 1918989); note: nearly all actives have a fitted effect of over 40% in size; note: potency is the fitted concentration of half-maximal effect
# Outline: as §2
# [16] = Quantitative High-Throughput drug screen in 47 multiple myeloma cell lines against the NCATS MIPE library collection: KMS21BM_JCRB cell viability assay (AID 1918974); conditions: ATP luminescence, 48 h; viability: at 45.8 µM (top of the series) unless noted; note: potency is the fitted concentration of half-maximal effect
# Outline: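 We plated 500 myeloma cells per well, pinned in MIPE 4.0 compounds, and incubated for 48 hours at 37C. ATP was then quantified with CellTiter-Glo, with DMSO and media-only wells defining 100% and 0%.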
# [17] = Quantitative High-Throughput drug screen in 47 multiple myeloma cell lines against the NCATS MIPE library collection: OCIMY7_PLB cell viability assay (AID 1918987); note: nearly all actives have a fitted effect of over 65% in size; note: potency is the fitted concentration of half-maximal effect
# Outline: as §2
# [18] = Quantitative High-Throughput drug screen in 47 multiple myeloma cell lines against the NCATS MIPE library collection: LP1_DSMZ cell viability assay (AID 1918982); note: nearly all actives have a fitted effect of over 35% in size
# Outline: as §2
# [19] = Quantitative High-Throughput drug screen in 47 multiple myeloma cell lines against the NCATS MIPE library collection: MMM1_PLB cell viability assay (AID 1918976)
# Outline: as §2
smiles,measurement,setting,value
Clc1ccc2c(N3CCN(CCCN4CCN(c5ccnc6cc(Cl)ccc56)CC4)CC3)ccnc2c1,Potency,[1],inactive
same,Potency,[2],inactive
same,Potency,[3],inactive
same,Potency,[4],inactive
same,Potency,[5],inactive
same,Potency,[6],inactive
same,Potency,[7],inactive
same,Potency,[8],inactive
same,viability,[9],129%
Cc1ncc([N+](=O)[O-])n1CC(C)O (stereo not drawn),Potency,[1],inactive
same,Potency,[2],inactive
same,Potency,[3],20.9 µM (active)
same,Potency,[10],14.8 µM (active)
same,Potency,[5],inactive
same,Potency,[6],inactive
same,viability,[9],126%
O=P(O)(O)C(O)(Cn1ccnc1)P(=O)(O)O,Potency,[1],inactive
same,Potency,[11],inactive
same,Potency,[12],inactive
same,Potency,[13],inactive
same,Potency,[3],inactive
same,Potency,[4],inactive
same,Potency,[5],inactive
same,Potency,[6],inactive
same,Potency,[7],inactive
same,Potency,[14],inactive
same,Potency,[15],inactive
same,viability,[9],138%
Cn1c(NCCN(CCO)CCCc2ccc([N+](=O)[O-])cc2)cc(=O)n(C)c1=O,Potency,[1],26.4 µM (active)
same,Potency,[11],20.9 µM (active)
same,Potency,[16],10.5 µM (active)
same,Potency,[12],inactive
same,Potency,[4],inactive
same,Potency,[10],23.5 µM (active)
same,Potency,[8],inactive
same,Potency,[17],inactive
same,viability,[9],107%
COc1ccc(C2(C#N)CCC(C(=O)O)CC2)cc1OC1CCCC1 (stereo not drawn),Potency,[1],inactive
same,Potency,[2],inactive
same,Potency,[12],inactive
same,Potency,[4],inactive
same,Potency,[10],26.4 µM (active)
same,Potency,[5],inactive
same,Potency,[18],inactive
same,Potency,[6],inactive
same,Potency,[8],inactive
same,Potency,[15],7.43 µM (active)
same,viability,[9],137%
Cc1cc(C2CCCCC2)n(O)c(=O)c1,Potency,[1],5.26 µM (active)
same,Potency,[2],8.33 µM (active)
same,Potency,[12],10.5 µM (active)
same,Potency,[19],14.8 µM (active)
same,Potency,[13],4.18 µM (active)
same,Potency,[3],7.43 µM (active)
same,Potency,[4],16.6 µM (active)
same,Potency,[5],1.48 µM (active)
same,Potency,[7],7.43 µM (active)
same,Potency,[8],5.26 µM (active)
same,Potency,[17],7.43 µM (active)
same,Potency,[14],2.09 µM (active)
same,Potency,[15],9.35 µM (active)
same,Potency,[9],9.35 µM (active)
Cc1cc2c(s1)Nc1ccccc1N=C2N1CCN(C)CC1,Potency,[1],inactive
same,Potency,[11],inactive
same,Potency,[12],inactive
same,Potency,[13],inactive
same,Potency,[3],inactive
same,Potency,[4],inactive
same,Potency,[5],inactive
same,Potency,[6],inactive
same,Potency,[8],inactive
same,viability,[9],120%
CCCS(=O)c1ccc2nc(NC(=O)OC)[nH]c2c1 (stereo not drawn),Potency,[1],inactive
same,Potency,[2],20.9 µM (active)
same,Potency,[12],10.5 µM (active)
same,Potency,[3],inactive
same,Potency,[14],16.6 µM (active)
same,Potency,[9],10.5 µM (active)
Clc1ccc(C(Cn2ccnc2)OCc2ccsc2Cl)c(Cl)c1 (stereo not drawn),Potency,[1],26.4 µM (active)
same,Potency,[11],18.7 µM (active)
same,Potency,[12],inactive
same,Potency,[8],inactive
same,Potency,[14],26.4 µM (active)
same,Potency,[9],13.2 µM (active)
COc1c(O)cc2c(c1O)[C@@H]1O[C@H](CO)[C@@H](O)[C@H](O)[C@H]1OC2=O,Potency,[1],inactive
same,Potency,[2],4.18 µM (active)
same,Potency,[12],inactive
same,Potency,[19],2.35 µM (active)
same,Potency,[3],inactive
same,Potency,[4],inactive
same,Potency,[5],inactive
same,Potency,[6],inactive
same,Potency,[7],inactive
same,Potency,[17],inactive
same,Potency,[14],inactive
same,Potency,[15],inactive
CN(C)CCc1c[nH]c2ccc(Cn3cncn3)cc12,Potency,[1],16.6 µM (active)
same,Potency,[2],inactive
same,Potency,[12],inactive
same,Potency,[3],inactive
same,Potency,[4],inactive
same,Potency,[5],inactive
same,Potency,[18],inactive
same,Potency,[8],inactive
same,Potency,[15],inactive
same,viability,[9],127%
O=c1ccc2ccc(O)c(O)c2o1,Potency,[1],18.7 µM (active)
same,Potency,[2],18.7 µM (active)
same,Potency,[19],7.43 µM (active)
same,Potency,[4],inactive
same,Potency,[10],4.18 µM (active)
same,Potency,[6],inactive
same,Potency,[17],8.33 µM (active)
same,Potency,[15],18.7 µM (active)
CCOC(=O)c1c(C)n(C)c2ccc(O)cc12,Potency,[1],inactive
same,Potency,[11],inactive
same,Potency,[12],inactive
same,Potency,[13],inactive
same,Potency,[3],inactive
same,Potency,[4],inactive
same,Potency,[5],inactive
same,Potency,[18],inactive
same,Potency,[6],inactive
same,Potency,[7],inactive
same,Potency,[8],3.72 µM (active)
same,Potency,[14],3.72 µM (active)
same,Potency,[15],inactive
same,viability,[9],121%
Cc1nc2n(c(=O)c1CCN1CCC(c3noc4cc(F)ccc34)CC1)CCCC2,Potency,[1],inactive
same,Potency,[2],inactive
same,Potency,[13],inactive
same,Potency,[3],inactive
same,Potency,[4],inactive
same,Potency,[10],inactive
same,Potency,[5],inactive
same,Potency,[6],inactive
same,Potency,[8],inactive
same,viability,[9],134%
